What all share (assay): DAPPL (digital affinity profiling via proximity ligation, sequencing); 10 mM Tris-HCl pH 7.5, 50 mM NaCl, 1 mM DTT, 4% glycerol, room temperature, 30 min; GST-TFs on glutathione beads, 16-mer random dsDNA library, 0.1% formaldehyde crosslink after washing; high values mean tight binding
Holding throughout (settings): protein: recombinant; tags: N-terminal GST; dsDNA, one strand shown

One test concerns the target T1, FLI1 (Homo sapiens, UniProt Q01543 1-452).
T1 sequence: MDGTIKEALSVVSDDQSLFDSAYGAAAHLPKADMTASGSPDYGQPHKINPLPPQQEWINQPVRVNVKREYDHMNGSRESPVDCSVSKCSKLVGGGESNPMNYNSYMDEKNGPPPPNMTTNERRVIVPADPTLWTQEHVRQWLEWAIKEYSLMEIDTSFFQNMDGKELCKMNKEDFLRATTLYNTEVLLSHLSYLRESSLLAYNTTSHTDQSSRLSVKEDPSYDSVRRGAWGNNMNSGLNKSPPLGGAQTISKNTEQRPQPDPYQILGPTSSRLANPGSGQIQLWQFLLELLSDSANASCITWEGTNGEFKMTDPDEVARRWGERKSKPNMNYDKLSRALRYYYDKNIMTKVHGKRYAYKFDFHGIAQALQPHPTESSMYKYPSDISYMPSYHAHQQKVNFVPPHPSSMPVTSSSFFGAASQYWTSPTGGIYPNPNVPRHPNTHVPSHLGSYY
Summed up: (§1)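 GST fusions of human transcription factors were expressed in yeast and captured with glutathione beads. Once given DNA barcodes and pooled alongside a tag-only sample, they were incubated for 30 min at room temperature with 200 nmole of a random double-stranded 16-mer DNA library in Tris/NaCl/DTT/glycerol buffer, then washed, crosslinked (0.1% formaldehyde), proximity-ligated, PCR-amplified and sequenced on an Illumina NextSeq500. The binding signal of each hexamer is its read frequency for a factor divided by its frequency for the tag-only sample.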

A further test addresses T2, ELK1 (Homo sapiens, UniProt P19419 1-428).
T2 sequence: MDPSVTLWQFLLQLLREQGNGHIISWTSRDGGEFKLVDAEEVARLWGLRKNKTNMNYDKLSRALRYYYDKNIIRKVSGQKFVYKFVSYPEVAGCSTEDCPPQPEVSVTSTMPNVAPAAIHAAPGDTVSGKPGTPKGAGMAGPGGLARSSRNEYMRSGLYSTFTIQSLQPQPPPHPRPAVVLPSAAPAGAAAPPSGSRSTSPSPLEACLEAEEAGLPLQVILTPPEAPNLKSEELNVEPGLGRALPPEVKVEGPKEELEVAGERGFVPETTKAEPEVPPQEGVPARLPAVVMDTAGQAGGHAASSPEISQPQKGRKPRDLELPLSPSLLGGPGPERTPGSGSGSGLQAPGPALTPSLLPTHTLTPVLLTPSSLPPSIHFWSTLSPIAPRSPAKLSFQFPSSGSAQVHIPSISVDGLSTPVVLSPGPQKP
A digest of the protocol: as §1

In another test the target is T3, GABPA (Homo sapiens, UniProt Q06546 1-454).
T3 sequence: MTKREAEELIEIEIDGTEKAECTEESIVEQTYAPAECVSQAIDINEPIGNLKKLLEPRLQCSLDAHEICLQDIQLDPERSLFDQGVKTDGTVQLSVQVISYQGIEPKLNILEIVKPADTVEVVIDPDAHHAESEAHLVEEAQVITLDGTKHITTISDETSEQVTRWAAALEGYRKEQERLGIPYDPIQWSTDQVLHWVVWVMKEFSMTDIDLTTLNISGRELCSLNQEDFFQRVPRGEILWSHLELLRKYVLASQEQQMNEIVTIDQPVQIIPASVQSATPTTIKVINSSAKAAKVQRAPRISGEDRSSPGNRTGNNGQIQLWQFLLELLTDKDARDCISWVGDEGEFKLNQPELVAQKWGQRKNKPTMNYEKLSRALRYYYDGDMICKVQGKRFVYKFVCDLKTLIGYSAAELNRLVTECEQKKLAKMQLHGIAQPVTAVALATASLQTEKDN
A digest of the protocol:
as §1

Another test addresses T4, ERG (Homo sapiens, UniProt P11308 1-479).
T4 sequence: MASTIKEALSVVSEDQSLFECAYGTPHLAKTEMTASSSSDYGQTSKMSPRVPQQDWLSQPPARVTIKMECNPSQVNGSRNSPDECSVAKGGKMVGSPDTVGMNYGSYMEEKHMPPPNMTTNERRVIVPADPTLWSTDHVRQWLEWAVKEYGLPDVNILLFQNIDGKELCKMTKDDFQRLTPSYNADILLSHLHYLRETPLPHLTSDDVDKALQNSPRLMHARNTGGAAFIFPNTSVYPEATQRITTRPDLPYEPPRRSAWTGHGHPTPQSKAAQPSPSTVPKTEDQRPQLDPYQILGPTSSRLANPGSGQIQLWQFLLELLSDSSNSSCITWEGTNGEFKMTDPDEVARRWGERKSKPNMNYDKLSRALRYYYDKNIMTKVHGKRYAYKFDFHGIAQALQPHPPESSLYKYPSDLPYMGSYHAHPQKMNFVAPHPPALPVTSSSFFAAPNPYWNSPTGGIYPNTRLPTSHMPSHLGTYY
Summed up:
as §1

A further test addresses ELF1 (Homo sapiens, UniProt P32519 1-619). A digest of the protocol:
as §1

Another test has as its target T5, EHF (Homo sapiens, UniProt Q9NZC4 1-300).
T5 sequence: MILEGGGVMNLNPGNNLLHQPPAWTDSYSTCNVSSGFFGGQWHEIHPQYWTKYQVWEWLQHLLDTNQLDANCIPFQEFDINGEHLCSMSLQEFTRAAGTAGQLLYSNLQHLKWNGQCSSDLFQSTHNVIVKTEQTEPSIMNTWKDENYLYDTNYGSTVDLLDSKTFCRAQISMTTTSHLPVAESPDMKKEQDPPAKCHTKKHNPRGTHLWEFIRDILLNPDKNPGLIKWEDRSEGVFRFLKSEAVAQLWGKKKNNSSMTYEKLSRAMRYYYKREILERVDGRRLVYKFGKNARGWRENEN
Summed up:
as §1

The next test deals with SPI1 (Homo sapiens, UniProt P17947 1-270). A digest of the protocol:
as §1

A further test has as its target SPIB (Homo sapiens, UniProt Q01892 1-262). A digest of the protocol:
as §1

In a further test the target is T6, ELK3 (Homo sapiens, UniProt P41970 1-407).
T6 sequence: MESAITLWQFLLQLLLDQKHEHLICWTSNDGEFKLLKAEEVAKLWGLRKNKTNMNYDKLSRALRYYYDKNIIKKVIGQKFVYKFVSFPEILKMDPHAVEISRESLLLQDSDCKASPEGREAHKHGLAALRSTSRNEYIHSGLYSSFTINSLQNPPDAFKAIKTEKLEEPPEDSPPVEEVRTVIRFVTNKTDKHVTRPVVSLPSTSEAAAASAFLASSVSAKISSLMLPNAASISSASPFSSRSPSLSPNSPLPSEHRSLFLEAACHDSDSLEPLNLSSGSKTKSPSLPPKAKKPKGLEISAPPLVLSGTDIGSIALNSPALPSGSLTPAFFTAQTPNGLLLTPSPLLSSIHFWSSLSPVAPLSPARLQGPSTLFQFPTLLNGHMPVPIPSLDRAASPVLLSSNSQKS
Summed up:
as §1

Among the data in publication PMC7862700, “An all-to-all approach to the identification of sequence-specific readers for epigenetic DNA modifications on cytosine” are binding signal values, retold here.

Chain of SPIB (Q01892 whole entry): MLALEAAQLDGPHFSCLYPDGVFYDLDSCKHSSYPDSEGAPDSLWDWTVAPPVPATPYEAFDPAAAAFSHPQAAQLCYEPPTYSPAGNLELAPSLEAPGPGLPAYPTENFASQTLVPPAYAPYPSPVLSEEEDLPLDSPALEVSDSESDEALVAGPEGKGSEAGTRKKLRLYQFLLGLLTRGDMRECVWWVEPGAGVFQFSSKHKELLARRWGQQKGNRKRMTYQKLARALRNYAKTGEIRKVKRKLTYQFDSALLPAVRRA
Chain of ELF1 (P32519 whole entry): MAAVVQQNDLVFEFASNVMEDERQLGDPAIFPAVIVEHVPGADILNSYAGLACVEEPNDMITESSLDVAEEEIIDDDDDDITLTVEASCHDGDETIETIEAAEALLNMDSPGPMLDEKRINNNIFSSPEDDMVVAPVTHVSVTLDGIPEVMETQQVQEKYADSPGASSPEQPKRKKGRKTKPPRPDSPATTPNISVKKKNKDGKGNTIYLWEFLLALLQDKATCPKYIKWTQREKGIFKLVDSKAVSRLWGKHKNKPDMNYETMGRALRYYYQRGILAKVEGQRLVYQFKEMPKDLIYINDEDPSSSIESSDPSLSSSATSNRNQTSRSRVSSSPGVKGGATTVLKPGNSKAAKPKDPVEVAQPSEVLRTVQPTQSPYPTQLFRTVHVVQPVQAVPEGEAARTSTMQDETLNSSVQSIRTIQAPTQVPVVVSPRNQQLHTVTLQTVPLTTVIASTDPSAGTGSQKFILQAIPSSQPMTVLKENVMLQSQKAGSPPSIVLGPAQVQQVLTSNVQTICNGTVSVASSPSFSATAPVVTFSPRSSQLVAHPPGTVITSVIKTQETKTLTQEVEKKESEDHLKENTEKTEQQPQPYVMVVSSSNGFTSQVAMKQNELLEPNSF

Consider TTCTGC, for which the binding signal with FLI1 is 1.54 fold enrichment (6-mer frequency, TF over GST control); in the test with ELK1 it was 1.49 fold enrichment (6-mer frequency, TF over GST control); in the test with GABPA it was 1.4 fold enrichment (6-mer frequency, TF over GST control); with ERG, 1.32 fold enrichment (6-mer frequency, TF over GST control); with ELF1 it was 1.52 fold enrichment (6-mer frequency, TF over GST control); with EHF, 1.46 fold enrichment (6-mer frequency, TF over GST control). The binding signal with SPI1 is 1.5 fold enrichment (6-mer frequency, TF over GST control); with SPIB, 1.34 fold enrichment (6-mer frequency, TF over GST control); with ELK3, 1.39 fold enrichment (6-mer frequency, TF over GST control).

Turning to ATGCCT, the binding signal is 1.38 fold enrichment (6-mer frequency, TF over GST control) with FLI1; 1.4 fold enrichment (6-mer frequency, TF over GST control) in the test with ELK1; 1.52 fold enrichment (6-mer frequency, TF over GST control) in the test with GABPA; 1.48 fold enrichment (6-mer frequency, TF over GST control) in the test with ERG; 1.35 fold enrichment (6-mer frequency, TF over GST control) with ELF1; 1.42 fold enrichment (6-mer frequency, TF over GST control) with EHF. For the same sequence, the binding signal in the test with SPI1 was 1.32 fold enrichment (6-mer frequency, TF over GST control); in the test with SPIB it was 1.45 fold enrichment (6-mer frequency, TF over GST control); with ELK3 it was 1.22 fold enrichment (6-mer frequency, TF over GST control).

For CTATAC, the binding signal is 1.28 fold enrichment (6-mer frequency, TF over GST control) with FLI1; 1.22 fold enrichment (6-mer frequency, TF over GST control) with ELK1; 1.35 fold enrichment (6-mer frequency, TF over GST control) with GABPA; 1.24 fold enrichment (6-mer frequency, TF over GST control) with ERG; 1.31 fold enrichment (6-mer frequency, TF over GST control) with ELF1; 1.21 fold enrichment (6-mer frequency, TF over GST control) with EHF. Further, the binding signal with SPI1 was 1.21 fold enrichment (6-mer frequency, TF over GST control); with SPIB, 1.16 fold enrichment (6-mer frequency, TF over GST control); with ELK3, 1.21 fold enrichment (6-mer frequency, TF over GST control).

Take CTAGCT: the binding signal with FLI1 was 1.36 fold enrichment (6-mer frequency, TF over GST control); with ELK1, 1.37 fold enrichment (6-mer frequency, TF over GST control); with GABPA, 1.3 fold enrichment (6-mer frequency, TF over GST control); in the test with ERG, 1.3 fold enrichment (6-mer frequency, TF over GST control); in the test with ELF1, 1.31 fold enrichment (6-mer frequency, TF over GST control); in the test with EHF it was 1.29 fold enrichment (6-mer frequency, TF over GST control). For the same sequence, the binding signal with SPI1 was 1.33 fold enrichment (6-mer frequency, TF over GST control); with SPIB, 1.34 fold enrichment (6-mer frequency, TF over GST control); in the test with ELK3 it was 1.39 fold enrichment (6-mer frequency, TF over GST control).

Consider GGTATT, for which the binding signal is 1.2 fold enrichment (6-mer frequency, TF over GST control) with FLI1; 1.17 fold enrichment (6-mer frequency, TF over GST control) with ELK1; 1.23 fold enrichment (6-mer frequency, TF over GST control) with GABPA; 1.24 fold enrichment (6-mer frequency, TF over GST control) with ERG; 1.18 fold enrichment (6-mer frequency, TF over GST control) in the test with ELF1; 1.19 fold enrichment (6-mer frequency, TF over GST control) in the test with EHF. The binding signal with SPI1 is 1.16 fold enrichment (6-mer frequency, TF over GST control); in the test with SPIB, 1.2 fold enrichment (6-mer frequency, TF over GST control); with ELK3, 1.15 fold enrichment (6-mer frequency, TF over GST control).

Consider TAACCC, for which the binding signal with FLI1 was 1.31 fold enrichment (6-mer frequency, TF over GST control); with ELK1, 1.4 fold enrichment (6-mer frequency, TF over GST control); with GABPA, 1.25 fold enrichment (6-mer frequency, TF over GST control); with ERG, 1.23 fold enrichment (6-mer frequency, TF over GST control); with ELF1, 1.28 fold enrichment (6-mer frequency, TF over GST control); with EHF, 1.25 fold enrichment (6-mer frequency, TF over GST control). Moreover, the binding signal is 1.18 fold enrichment (6-mer frequency, TF over GST control) with SPI1; 1.21 fold enrichment (6-mer frequency, TF over GST control) with SPIB; 1.38 fold enrichment (6-mer frequency, TF over GST control) with ELK3.

With AGCTCT, the binding signal was 1.19 fold enrichment (6-mer frequency, TF over GST control) with FLI1; 1.25 fold enrichment (6-mer frequency, TF over GST control) with ELK1; 1.17 fold enrichment (6-mer frequency, TF over GST control) with GABPA; 1.11 fold enrichment (6-mer frequency, TF over GST control) with ERG; 1.23 fold enrichment (6-mer frequency, TF over GST control) with ELF1; 1.18 fold enrichment (6-mer frequency, TF over GST control) with EHF. Besides, the binding signal with SPI1 is 1.04 fold enrichment (6-mer frequency, TF over GST control); in the test with SPIB, 1.04 fold enrichment (6-mer frequency, TF over GST control); with ELK3, 1.15 fold enrichment (6-mer frequency, TF over GST control).

As for CTTGCC, the binding signal was 1.29 fold enrichment (6-mer frequency, TF over GST control) with FLI1; 1.17 fold enrichment (6-mer frequency, TF over GST control) in the test with ELK1; 1.3 fold enrichment (6-mer frequency, TF over GST control) in the test with GABPA; 1.24 fold enrichment (6-mer frequency, TF over GST control) with ERG; 1.29 fold enrichment (6-mer frequency, TF over GST control) with ELF1; 1.33 fold enrichment (6-mer frequency, TF over GST control) with EHF. Further, the binding signal with SPI1 was 1.38 fold enrichment (6-mer frequency, TF over GST control); in the test with SPIB, 1.22 fold enrichment (6-mer frequency, TF over GST control); with ELK3 it was 1.3 fold enrichment (6-mer frequency, TF over GST control).
